The campaign covered roughly 2,300 compounds. About 1,200 (52%) were called active. The rule behind the calls is not given here. So high a share suggests a set chosen from earlier hits. This is one part of the list. Entries that show only a call come without a potency. Potency and affinity values are given separately.

A short description of the test: mammalian cell cytotoxicity, dose response, cytotoxicity control for M. tuberculosis inhibitor project (AID 435019).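 Note: lower values mean fewer viable cells so more cytotoxicity.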 The note with it: cytotoxicity counter-screen; series mostly up to 40 µM.
Turning to `COC(=O)CSc1nnc(-c2sc3cc(OC)ccc3c2Cl)n1C`, the compound was called inactive.
With `CNC(=O)COC(=O)c1ccc(-c2nc3ccccc3s2)s1`, the compound was called inactive.
With `CNC(=O)c1csc(-c2ccc(Cl)cc2)n1`, the compound was classed as inactive.
`COc1ccc(COC(=O)CCNC(=O)c2ccc(Cl)cc2)cc1`: the outcome was inactive.
For `C/C(=N\Nc1ccc(Cl)c(Cl)c1)c1ccc(-n2ccnc2)cc1` the value was “inactive”; for `CNc1ncnc2c1ncn2[C@@H]1O[C@H](CO)[C@@H](O)[C@H]1O`, “inactive”.
As to `O=C(CCSc1ccccn1)c1ccccc1`, the call was inactive.
Take `O=C(OCC#CCSc1nnc(-c2cccc3ccccc23)o1)c1cccs1`: the outcome was inactive.
For the compound `O=C(CCC(=O)NC1CCCCCCC1)Nc1nnc(C(F)(F)F)s1`, the outcome was inactive.
In the case of `CCOc1ccc(NC(=S)NC23CN4CN(CN(C4)C2)C3)cc1`, the compound was called inactive.
Turning to `COc1ccc(S(=O)(=O)N(C)CC(=O)NCCCn2ccnc2)cc1Cl`, the call was inactive.
With `CCCOc1ccc(N2CC(C(=O)Nc3ccccn3)CC2=O)cc1` (centres undefined) the entry was “inactive”; with `Nc1ccc(S(=O)(=O)Nc2cnc3ccccc3n2)cc1`, “inactive”; with `CCOc1ccc(N2C(=O)CS/C2=C(\C(Cl)=C(Cl)Cl)[N+](=O)[O-])cc1`, “inactive”.
Consider `COc1ccc(C(=O)Cn2nc(CNc3ccc(Br)cc3)[n+]3c2CCCCC3)cc1`, for which the outcome was inactive.
For `CCc1nnc(NS(=O)(=O)c2ccc(N/C=C\C(=O)c3cccc(OC)c3)cc2)s1` the value was “inactive”.
For `COc1ccc(C2CC2/C(C)=N/OC(=O)c2ccc(F)cc2)cc1` (centres undefined) the value was “inactive”; for `CCCCCC(=O)Nc1cccc2ccccc12`, “inactive”; for `COc1cc(N=Nc2ccc3ccccc3c2)ccc1O`, “inactive”.
On to `CCOc1cccc2cc(C(=O)Nc3nccs3)c(=O)oc12`, for which the outcome was inactive.
As to `O=C(O)Cc1cnc[nH]1`, the compound was called inactive.
`O=C(CCl)c1ccc2c(c1)CCN2C(=O)C1CCCCC1`: the result was inactive.
For `COc1ccccc1/C=C/C1=NC(=C\C=C/c2ccccc2)/C(=O)O1` the value was “inactive”; for `C(=C\c1ccccc1)/C=N/Nc1nc2ccccc2s1`, “inactive”.
For `COc1ccc(C2CC(=O)C3=C(C2)NC(C)=C(C#N)C3c2ccc(N(C)C)cc2)cc1` (centres undefined) the value was “inactive”; for `CCOc1ccc(N=CC2=C(O)CC(c3ccco3)CC2=O)cc1` (centres undefined), “inactive”.
With `Nc1c(C(=O)Nc2ccc(Br)cc2)sc2nc(-c3ccco3)ccc12`, the outcome was inactive.
For `CCCCCCc1cc2cc(C(=O)NCc3ccccc3)c(=N)oc2cc1O` the value was “inactive”.
With `Cc1ccc(NC2Sc3ccccc3NC2=O)cc1Cl` (centres undefined), the compound was called inactive.
As to `O=C(C[n+]1ccccc1)NNc1ccccc1`, the compound was called inactive.
On to `CN(C)C(=O)c1ccc(NC(=O)COC(=O)c2cc3c(s2)CCCCC3)cc1`, for which the result was inactive.
Turning to `Cc1ccc(NC(=O)COC(=O)c2ccc(=O)n(Cc3ccccc3)n2)cc1F`, the compound was called inactive.
For the compound `COC(=O)c1ccc(Cn2cc(C(F)(F)F)cc([N+](=O)[O-])c2=O)cc1`, the call was inactive.
In the case of `COc1ccc(C(=O)COC(=O)[C@H](C)Nc2ccc(C(F)(F)F)cc2[N+](=O)[O-])cc1`, the call was inactive.
Consider `CCOC(=O)CSc1nsc(SCC(=O)OCC)c1C#N`, for which the compound was called inactive.
In the case of `CCOc1ccc(N=c2scc(-c3ccccc3)n2CCO)cc1`, the call was inactive.
For `Oc1ccc2cc(Br)ccc2c1CN1CCCC1`, the result was inactive.
For `CSc1cc(-c2ccncc2)nc(-c2ccc(Cl)cc2)c1` the value was “inactive”; for `Cc1ccnc(NC(=O)CCc2c[nH]c3ccccc23)c1`, “inactive”; for `Cn1ccc(=Nc2ccc(NC(=O)c3ccc(N=c4ccn(C)c5ccc([N+](=O)[O-])cc45)cc3)cc2)cc1`, “inactive”.
For the compound `COc1ccc(-c2nnc(SCC(=O)N3CCc4ccccc4C3)o2)cc1`, the result was inactive.
With `CCOC(=O)C1CCCN(c2ncnc3c2cnn3-c2ccc(OC)cc2)C1` (centres undefined) the entry was “inactive”.
In the case of `CCOC(=O)N1CCN=C1SCc1ccc(C(F)(F)F)cc1`, the call was inactive.
For `COc1ccc(-c2nnc(NC(=O)c3ccc([N+](=O)[O-])o3)o2)c(OC)c1`, the compound was called inactive.
As for `O=[N+]([O-])c1ccc(-n2cnc3ccccc32)c([N+](=O)[O-])c1`, the outcome was inactive.
Take `Cc1ccc(S(=O)(=O)N(C)c2ccc(OCC(=O)OCc3ccc(C#N)cc3)cc2)cc1`: the compound was classed as inactive.
As for `CC(/C=C/c1ccccc1)=N\NC(N)=S`, the compound was classed as inactive.
For `CC1CCC/C(=N\NC(=S)Nc2ccccc2)C1` (centres undefined), the compound was called inactive.
Consider `O=C(OCCN1C(=O)c2ccccc2C1=O)c1cc2ccccc2o1`, for which the compound was classed as inactive.
Turning to `CCN(CC)S(=O)(=O)c1ccc(/C=C/C(=O)OCC#N)cc1`, the compound was classed as inactive.
In the case of `Cc1ccnc(N2CCC(C(=O)Nc3cccc(C(F)(F)F)c3)CC2)n1`, the result was inactive.
For the compound `CCOC(=O)c1c(/N=C/N(C)C)sc(/C=N/Nc2ccccc2)c1-c1ccccc1Cl`, the compound was called inactive.
For `CCOC(=O)NNc1ccccc1`, the compound was called inactive.
Turning to `COC(=O)C1C2c3ccccc3OC1(C)N=c1s/c(=C/c3cnn(C)c3C)c(=O)n12` (centres undefined), the result was inactive.
`CCc1cc2c(=O)c(-c3cnn(-c4ccccc4)c3)c(C)oc2c(CN2CCCCC2)c1O`: the call was inactive.
As for `CC(NC(=O)c1ccccc1Br)C1CC2CCC1C2` (centres undefined), the call was inactive.
For the compound `O=C(OCc1nc2ccccc2s1)c1ccc(Br)o1`, the outcome was inactive.
On to `Cc1cc(/C=C/C(=O)O)c(C)n1-c1ccc(Cl)cc1`, for which the compound was called inactive.
With `CNc1cccccc1=S` the entry was “inactive”; with `NC(=O)CSc1nnc(COc2ccc3ccccc3c2)o1`, “inactive”; with `COc1ccc2c(c1)CCc1c(C(=O)Nc3c(C)n(C)n(-c4ccccc4)c3=O)noc1-2`, “inactive”.
On to `Cc1c(O)c(=O)n(-c2ccccc2)n1C`, for which the result was inactive.
For `CC(C)(C)c1ccc(C(=O)CSc2n[nH]c(=O)[nH]c2=O)cc1`, the call was inactive.
Turning to `Cc1ccccc1Cn1ccc(=NCc2ccccc2)cc1`, the compound was called inactive.
For the compound `CC(=O)n1cc(/C=C2/N=C(c3ccccc3)OC2=O)c2ccccc21`, the call was inactive.
For `O=C(CN1CCCCC1)Nc1nnc(-c2ccc([N+](=O)[O-])cc2)s1` the value was “inactive”.
For the compound `Cc1ccc(NC(=O)Cc2ccc(-c3ccccc3)cc2)nc1`, the call was inactive.
For the compound `CSc1cccc(NC(=O)CCS(=O)(=O)c2cccc3nonc23)c1`, the compound was called inactive.
Take `COC(=O)c1ccc(-n2cnc3ccccc32)nc1`: the result was inactive.
For `COc1ccc(N2CCN(C(=O)c3ccc(CNc4c(N5CCOCC5)c(=O)c4=O)cc3)CC2)cc1`, the call was inactive.
With `CN(C)c1ccc(/C=C2\N=C(C(C)(C)C)OC2=O)cc1`, the compound was classed as inactive.
`CCC(C)N1CCC2(CC1)N=c1c(c3c4c5c(C)c(O)c3c(O)c1=NC(=O)C(C)=CC=C[C@H](C)[C@H](O)[C@@H](C)[C@@H](O)[C@@H](C)[C@H](OC(C)=O)[C@H](C)[C@@H](OC)C=CO[C@@](C)(O5)C4=O)N2` (some centres undefined): the result was inactive.
`Cc1c2c(nc3ccccc13)CCC(C)C2` (centres undefined): the compound was classed as inactive.
As for `O=C1C(c2ccccc2)=[N+]([O-])c2ccccc21`, the outcome was inactive.
For `COc1ccc(NC(=O)CSC2CCCCC2)cc1` the value was “inactive”; for `COc1ccc(C2CC(=O)c3cnc(Nc4cc(C)cc(C)c4)nc3C2)cc1` (centres undefined), “inactive”.
In the case of `COc1ccc(NC(=O)c2oc3ccc(S(=O)(=O)N4CCOCC4)cc3c2C)cc1`, the result was inactive.
As for `O=C(N/N=C/c1c(F)c(F)c(F)c(F)c1F)c1cccc(S(=O)(=O)N2CCOCC2)c1`, the outcome was inactive.
With `COc1cc2cc(C(c3nnnn3C(C)(C)C)N3CCc4ccccc43)c(=O)[nH]c2cc1OC` (centres undefined) the entry was “inactive”.
For `COc1ccc(C2=NC(=O)/C(=C\c3cc(OC)c(OC)c(OC)c3)O2)cc1` the value was “inactive”.
`CCCCOC(=O)c1ccc(NC(=S)NC(=O)c2c(Br)c(C)nn2C)cc1`: the compound was classed as inactive.
As to `CN(CCO)c1cc(Sc2nc3ccccc3s2)c2nonc2c1[N+](=O)[O-]`, the compound was called inactive.
On to `CCCSC1=C(C#N)C(c2ccc(Cl)cc2Cl)CC(=O)N1` (centres undefined), for which the result was inactive.
As to `CN(C(=O)COC(=O)/C=C/c1ccc(Cl)c(Cl)c1)c1c(N)n(Cc2ccccc2)c(=O)[nH]c1=O`, the compound was classed as inactive.
Turning to `C=CCOc1c(Br)cc(CNc2nccs2)cc1OC`, the compound was called inactive.
Consider `O=C(CCc1nnc(CCCc2ccccc2)o1)NCCCC1CCCC1`, for which the outcome was inactive.
For `COc1ccc(N/C=C(\C2OC(=O)c3ccccc32)[N+](=O)[O-])cc1` (centres undefined) the value was “inactive”.
Turning to `COc1ccc(N=N/C(=C\O)C(=O)c2cccs2)cc1`, the compound was classed as inactive.
For `Cc1nc(SCC(=O)Nc2ccc(OCc3ccccc3)cc2)n[nH]1` the value was “inactive”.
With `C=CCc1cccc2cc(C(=O)OCC(=O)c3ccccc3)c(=O)oc12` the entry was “inactive”; with `Cn1ccnc1C(=O)C1CCCN(Cc2cn[nH]c2-c2ccc(-c3ccccc3)cc2)C1` (centres undefined), “inactive”.
Take `O=C(OCc1csc(Nc2ccccc2)n1)c1ccc(Cl)cc1`: the call was inactive.
Take `CC(=O)c1cccc(Nc2nc(-c3cccnc3)cs2)c1`: the call was inactive.
With `O=C(/C=C/c1ccc([N+](=O)[O-])cc1)NC1CC2CCC1C2` (centres undefined), the compound was called inactive.
For `CC(C)Oc1ccc(C(=O)N/N=C/c2ccc(-c3ccc(S(=O)(=O)Nc4ncccn4)cc3)o2)cc1` the value was “inactive”; for `O=C(c1ccc([N+](=O)[O-])s1)N1CCN(c2ccc(C(F)(F)F)cn2)CC1`, “inactive”; for `O=c1[nH]c(CN2CC=C(c3ccccc3)CC2)nc2cc(C(F)(F)F)ccc12`, “inactive”.
As for `CC(C)CNC(=S)NC(=O)c1csc([N+](=O)[O-])c1`, the compound was called inactive.
Take `O=C(Nc1cc(C(F)(F)F)ccc1Cl)C(Sc1cccc[n+]1[O-])c1ccccc1` (centres undefined): the outcome was inactive.
As to `CC1(C)CC(=O)c2cc(C(=O)NNc3ccccc3)c(=O)n(-c3ccccc3)c2C1`, the result was inactive.
For `COc1ccc(NC(=O)CSc2nnc(-c3ccccn3)n2N)cc1Cl`, the outcome was inactive.
Turning to `CSc1nn(-c2ccc(C(=O)OCC(=O)NC(=O)NC(C)C)cc2)c(=S)s1`, the result was inactive.
As to `COc1cc2c(cc1OC)CN(CCC(=O)c1ccc(Br)cc1)CC2`, the call was inactive.
For `C#CCCc1cscc1/C=[N+](\[O-])c1ccc(C(=O)OCC)cc1`, the outcome was inactive.
As for `Cn1cnnc1SCc1ccc(-c2ccc(Br)cc2)o1`, the compound was called inactive.
`Cc1ccc(NC(=O)/C(Cl)=C\c2ccccc2)cc1`: the result was inactive.
As to `CCc1ccc(/C=C2/C(=O)N(C)C(=S)N2CC(=O)OC)s1`, the call was inactive.
On to `Oc1ccc(/C=N/n2c3ccccc3c3ccccc32)cc1`, for which the compound was classed as inactive.
With `Cc1ccc(N2C(=O)C(F)(F)C2c2ccccc2)cc1` (centres undefined) the entry was “inactive”.

The values are drawn from PubChem BioAssay AID435019 (Southern Research Specialized Biocontainment Screening …, 2010).
